Autofluor counter: counter-screen for toxin protease inhibitors: compound fluorescence; compound autofluorescence counterscreen, microsphere flow cytometry; active compounds read high; fluorescence intensity (test concentration not listed); 360,000 compounds, 3.1% hits; in the data active = fluorescence intensity above about 16000; inconclusive = no clear call, values can overlap the other calls
Anthrax LF inh2: blocks Bacillus anthracis lethal factor protease. P15917. multiplex microsphere protease cleavage assay, LF. inhibition, % at 10 µM. 360,000 compounds, 0.12% hits. AID 588501; also: plate controls were buffer without enzyme for full effect and enzyme alone for no effect
BJeLR lethal: BJeLR cell viability loss. BJeLR (HRASV12) viability, CellTiter-Glo ATP luminescence, 48 h. inhibition, % (concentration not given with the values). 300,000 compounds, 0.17% hits. AID 1554; in the data active = inhibition above about 50%; inconclusive = no clear call, values can overlap the other calls
BoNT-A LC inh2: inhibitors of Botulinum neurotoxin A light chain protease. multiplex microsphere protease substrate cleavage, flow cytometry. inhibition, % at 10 µM. 360,000 compounds, 0.17% hits. AID 588499; also: plate controls were buffer without enzyme for full effect and enzyme alone for no effect
BoNT-F LC inh: BoNT F light chain protease inhibition; Multiplex microsphere protease cleavage assay, flow cytometry; inhibition, % at 10 µM; 360,000 compounds, 0.22% hits; in the data active = inhibition above about 35%, passing the limit was not always enough; inconclusive = no clear call, values can overlap the other calls; also: plate controls were buffer without enzyme for full effect and enzyme alone for no effect
Vc quorum ag: induces V. cholerae light production without autoinducers; activation, % at 18.7 µM; AID 588436; 350,000 compounds, 0.16% hits; V. cholerae BH1578 lux reporter, luminescence, 6 h; in the data active = activation mostly above about 9.7%, no sharp cut-off; inconclusive = no clear call, values can overlap the other calls; inactive = mostly below about 3.7%
Numbers without * were called inactive. Sampled rows, rich in hits. Any-hit rate of the full collection: about 3.7%. Rule as the data show it, unless noted: active = inhibition above about 30%; inconclusive = no clear call, values can overlap the other calls; inactive = below that.

`O=C1NC[C@H](CCCCN2C[C@H](Cc3ccc(O)cc3)N(CCc3ccc(O)cc3)C(=O)C2=O)N(CCc2ccc(O)cc2)C1=O` gave Autofluor counter 6016, Anthrax LF inh2 -4, BoNT-A LC inh2 0 and BoNT-F LC inh 0.
For Clc1ccccc1Nc1c2c(nc3ncnn13)CCC2 the results were Autofluor counter 21040*, Anthrax LF inh2 -13, BJeLR lethal 2, BoNT-A LC inh2 5, BoNT-F LC inh 5 and Vc quorum ag 0.
c1coc(CNc2c3c(nc4ncnn24)CCC3)c1 was read as Autofluor counter 20732*, Anthrax LF inh2 -3, BJeLR lethal 1, BoNT-A LC inh2 6, BoNT-F LC inh 7 and Vc quorum ag inactive.
Screening c1ccc(-c2ccc(C3=Nn4c(nnc4-c4cc(-c5ccccc5)n[nH]4)SC3)cc2)cc1 returned Autofluor counter 18459*, Anthrax LF inh2 3, BJeLR lethal 6, BoNT-A LC inh2 3, BoNT-F LC inh 2 and Vc quorum ag inactive.
`CCOC(=O)C1(C)CCN1C(=O)c1ccc(Cl)nc1` (stereo not drawn) gave Autofluor counter 3756, Anthrax LF inh2 0, BoNT-A LC inh2 0, BoNT-F LC inh 4 and Vc quorum ag 0.
`C[C@@H]1CN([C@H](C)CO)S(=O)(=O)c2ccc(C3=CCCCC3)cc2O[C@H]1CN(C)C(=O)Cc1cccnc1` gave Autofluor counter 3619, Anthrax LF inh2 -7, BoNT-A LC inh2 0, BoNT-F LC inh -2 and Vc quorum ag -1.
CC1CCCN(S(=O)(=O)c2ccc(NC(=O)CCN3C(=O)c4ccccc4C3=O)cc2)C1 (stereo not drawn) was read as Autofluor counter 4063, Anthrax LF inh2 6, BJeLR lethal 3, BoNT-A LC inh2 1, BoNT-F LC inh inconclusive and Vc quorum ag inactive.
CCCCN1C(=O)CC2CCOC21C (stereo not drawn) was read as Autofluor counter 3455, Anthrax LF inh2 -2, BoNT-A LC inh2 -1, BoNT-F LC inh -12 and Vc quorum ag inactive.
Screening O=C(c1cccnc1)N1CCCc2ccccc21 returned Autofluor counter 20718*, Anthrax LF inh2 -2, BJeLR lethal -4, BoNT-A LC inh2 0, BoNT-F LC inh -2 and Vc quorum ag -1.
`CC1(C(=O)NS(=O)(=O)c2cccs2)CCN1C(=O)c1ccccc1` (stereo not drawn) gave Autofluor counter 3036, Anthrax LF inh2 -4, BoNT-A LC inh2 0, BoNT-F LC inh -2 and Vc quorum ag inactive.
`CC1=C(C(=O)N(C(C)C)C(C)C)CC(CC(=O)NCc2cccc3ccccc23)C(=O)N1Cc1ccc(C(C)(C)C)cc1` (stereo not drawn) gave Autofluor counter 4911, Anthrax LF inh2 0, BoNT-A LC inh2 0 and BoNT-F LC inh 1.
`Cc1ccc(S(=O)(=O)N(CC(=O)N2CCOCC2)C2CCCCC2)cc1` gave Autofluor counter 23611*, Anthrax LF inh2 -3, BJeLR lethal -7, BoNT-A LC inh2 inconclusive, BoNT-F LC inh -6 and Vc quorum ag 3.
Screening CC1(C)CC(NC(=O)c2ccc(F)cc2)CC(C)(C)N1 returned Autofluor counter 4231, Anthrax LF inh2 -8, BoNT-A LC inh2 0, BoNT-F LC inh -7 and Vc quorum ag inactive.
Cc1ccc(S(=O)(=O)NCc2ccccc2)cc1 was read as Autofluor counter inconclusive, Anthrax LF inh2 -1, BJeLR lethal 0, BoNT-A LC inh2 5, BoNT-F LC inh inconclusive and Vc quorum ag inactive.
For COc1ccc(-c2noc(C3CCCN(S(=O)(=O)c4ccc(C)c(Cl)c4)C3)n2)cc1OC (stereo not drawn) the results were Autofluor counter 10387, Anthrax LF inh2 0, BJeLR lethal -23, BoNT-A LC inh2 -1, BoNT-F LC inh -14 and Vc quorum ag 0.
`CCOc1ccccc1NC(=O)C1C2C=CC(O2)C1C(=O)O` (stereo not drawn) gave Autofluor counter 2910, Anthrax LF inh2 3, BJeLR lethal 8, BoNT-A LC inh2 0, BoNT-F LC inh -3 and Vc quorum ag inactive.
`O=C(C1CCC(=O)N1Cc1ccccc1Cl)N1CCC2(CC1)OCCO2` (stereo not drawn) gave Autofluor counter 20370*, Anthrax LF inh2 0, BJeLR lethal -3, BoNT-A LC inh2 5, BoNT-F LC inh 8 and Vc quorum ag inactive.
Screening C[C@H](CO)N1C[C@H](C)[C@@H](CN(C)Cc2ccc(C(=O)O)cc2)Oc2ccc(NS(=O)(=O)c3cn(C)cn3)cc2C1=O returned Autofluor counter 3914, Anthrax LF inh2 -2, BoNT-A LC inh2 0, BoNT-F LC inh 2 and Vc quorum ag 0.
Screening C=CCn1c(N)c(C(=O)NC2CCCCC2)sc1=S returned Autofluor counter 23947*, Anthrax LF inh2 0, BJeLR lethal -2, BoNT-A LC inh2 -1, BoNT-F LC inh -2 and Vc quorum ag inactive.
Cc1cccn2c(=O)c(/C=C(\C#N)S(=O)(=O)c3ccccc3)c(N3CCC(C(N)=O)CC3)nc12 was read as Autofluor counter 18714*, Anthrax LF inh2 1, BJeLR lethal -11, BoNT-A LC inh2 5, BoNT-F LC inh 6 and Vc quorum ag -12.
Screening COc1ccc(C(=O)Nc2cc(C(C)=O)c(/C=C/N(C)C)oc2=O)cc1 returned Autofluor counter 16251*, Anthrax LF inh2 1, BJeLR lethal 7, BoNT-A LC inh2 1, BoNT-F LC inh 0 and Vc quorum ag -1.
`CC1(C(=O)NS(=O)(=O)c2ccccc2C(F)(F)F)CCN1C(=O)CCC1CCCC1` (stereo not drawn) gave Autofluor counter 3899, Anthrax LF inh2 -3, BoNT-A LC inh2 0, BoNT-F LC inh 2 and Vc quorum ag 0.
CC1CN(C(=O)c2ccc(C(=O)c3ccccc3)cc2)CC(C)O1 (stereo not drawn) was read as Autofluor counter 7559, Anthrax LF inh2 -4, BJeLR lethal 2, BoNT-A LC inh2 0, BoNT-F LC inh -16 and Vc quorum ag -5.
`O=C(O)CCCCCN1C(=O)/C(=C\c2ccncc2)SC1=S` gave Autofluor counter 2532, Anthrax LF inh2 0, BJeLR lethal 0, BoNT-A LC inh2 0, BoNT-F LC inh 0 and Vc quorum ag 0.
`COc1ccccc1Oc1ccc(S(=O)(=O)NCc2ccccn2)cc1` gave Autofluor counter 23518*, Anthrax LF inh2 1, BJeLR lethal 16, BoNT-A LC inh2 -1, BoNT-F LC inh 1 and Vc quorum ag inactive.
Nc1cc(=O)[nH]c(SCC(=O)Nc2ccc(F)c(Cl)c2)n1 was read as Autofluor counter 21150*, Anthrax LF inh2 1, BJeLR lethal -5, BoNT-A LC inh2 -5, BoNT-F LC inh -6 and Vc quorum ag inactive.
Screening CN(CC(=O)O)S(=O)(=O)c1cc(Cl)ccc1Cl returned Autofluor counter 7073, Anthrax LF inh2 1, BJeLR lethal -1, BoNT-A LC inh2 -1, BoNT-F LC inh -12 and Vc quorum ag inactive.
